Several values for one entry are separate records, joined by “and”; a condition that tells them apart may be missing. Equal values may be shown once. Results filed as inconclusive are left out. Activity calls are given as the source filed them. Unless noted, calls come from the whole dose curve; as a rule, active = well fitted curve in either direction with a large enough effect (not every such curve was filed as active); inconclusive = small, poorly fitted or top-dose-only effect, or another doubt; inactive = flat fitted curve, though single readings scatter.
Assays:
[1] = biological target: Glucocorticoid receptor (Homo sapiens) (UniProt P04150); test: GR-GFP Redistribution (AID 450;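 active = compounds whose dose series gives a full or clear partial fitted curve of increased nuclear translocation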; note: potency is the fitted concentration of half-maximal effect); settings: U2OS GR-GFP nuclear translocation, laser cytometry, 2 h
[2] = biological target: Glucocorticoid receptor (Homo sapiens) (UniProt P04150); test: GR-EFC Redistribution (AID 451; calls by dose curve; note: potency is the fitted concentration of half-maximal effect); settings: CHO-K1 GR-EFC translocation, beta-gal luminescence, 2 h
In short: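 CHO-K1 cells expressing nuclear EA and GR-ED fragments of b-gal; compounds titrated up to 46 uM final, 2 h at 37 C. GR nuclear translocation read as complemented b-gal luminescence after 1 h RT detection.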

[3] = biological target: Mitogen-activated protein kinase 10 (Mus musculus) (UniProt Q61831); test: JNK3 AlphaScreen Assay (AID 530); settings: JNK3 lysate, c-Jun phosphorylation; series mostly up to 57.1 µM;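 note: kinase came from lysate of stimulated human HepG2 cells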; note: potency is the fitted concentration of half-maximal effect
In short: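 Pre-activated (IL-1β/TNFα) JNK3 in HepG2 lysates phosphorylates biotin-GST-cJun(1-79), 10 uM ATP; anti-phospho-cJun(Ser73) AlphaScreen read at room temperature, pH 7.6 Tris buffer. Compounds pre-incubated 15 min as titrations.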

[4] = Cell Viability - N2a (AID 540; active = well fitted curve in the direction sought with a large enough effect; an effect the other way counts as inactive or inconclusive;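 note: plate controls were DMSO alone for no effect and tamoxifen control for full effect; nearly all actives have a fitted effect of over 45% in size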); settings: N2a mouse neuroblastoma cell viability; series mostly up to 92.2 µM
In short: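 Mouse neuroblastoma N2a cells, 1500/well, exposed to compounds 40 h at 37 °C in complete medium. Viability measured as cellular ATP by CellTiter-Glo luminescence; AC50 from Hill fits of concentration-response.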

[5] = Cell Viability - NIH 3T3 (AID 541; active = well fitted curve in the direction sought with a large enough effect; an effect the other way counts as inactive or inconclusive; note: nearly all actives have a fitted effect of over 25% in size; note: potency is the fitted concentration of half-maximal effect;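 for activity change, negative = cytotoxicity: plate controls were DMSO alone for no effect and tamoxifen positive control for full effect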); settings: NIH 3T3 cell viability, qHTS; activity change, negative = cytotoxicity: at 92.2 µM (top of the series)
In short: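 Mouse NIH 3T3 fibroblasts, 1000 cells/well, rested 5 hr at 37 °C, then exposed to compound for 40 hr at 37 °C in complete medium. Viability read as intracellular ATP by CellTiter-Glo luminescence; AC50 from Hill-equation fits of concentration-response data.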

[6] = Cell Viability - HUV-EC-C (AID 542; active = well fitted curve in the direction sought with a large enough effect; an effect the other way counts as inactive or inconclusive; note: nearly all actives have a fitted effect of over 35% in size; note: potency is the fitted concentration of half-maximal effect; for activity change, negative = cytotoxicity: % is set by controls: 0 for no effect and ±100 for the full control effect); settings: HUV-EC-C endothelial cell viability, qHTS; series mostly up to 92.2 µM
In short: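 HUV-EC-C human vascular endothelial cells, 1000/well, exposed to compound for 40 hr at 37 °C in complete medium. Intracellular ATP was read by CellTiter-Glo luminescence. AC50 came from Hill-equation fits of concentration-response data.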

[7] = Cell Viability - H-4-II-E (AID 543; active = well fitted curve in the direction sought with a large enough effect; an effect the other way counts as inactive or inconclusive; note: nearly all actives have a fitted effect of over 35% in size; note: potency is the fitted concentration of half-maximal effect); settings: H-4-II-E rat hepatoma viability; series mostly up to 92.2 µM
In short: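 Rat hepatoma H-4-II-E cells, 1500 per well, treated 40 h at 37 °C in complete medium. Cellular ATP read by CellTiter-Glo luminescence; AC50 from Hill fits of concentration-response.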

[8] = Cell Viability - SH-SY5Y (AID 544; active = well fitted curve in the direction sought with a large enough effect; an effect the other way counts as inactive or inconclusive; note: nearly all actives have a fitted effect of over 55% in size; note: potency is the fitted concentration of half-maximal effect); settings: SH-SY5Y neuroblastoma cell viability; series mostly up to 92.2 µM
In short: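 SH-SY5Y human neuroblastoma cells (1500/well) incubated 5 h, then compound-treated 40 h at 37 °C in complete medium. Viability read as intracellular ATP by CellTiter-Glo luminescence after 20 min; AC50 from Hill-equation fits of qHTS concentration-response.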

[9] = Cell Viability - Renal Proximal Tubule (AID 545; active = well fitted curve in the direction sought with a large enough effect; an effect the other way counts as inactive or inconclusive; note: nearly all actives have a fitted effect of over 40% in size; note: potency is the fitted concentration of half-maximal effect;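 for activity change, negative = cytotoxicity: 0% = DMSO only and -100% = 100 µM tamoxifen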); settings: renal proximal tubule cells viability, primary cells of rat origin; activity change, negative = cytotoxicity: at 91.7 µM (top of the series)
In short: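 Primary rat renal proximal tubule cells (1000/well) were treated with compounds for 40 hr at 37 °C in complete medium. Intracellular ATP was measured by CellTiter-Glo luminescence, and AC50 values came from Hill-equation fits of concentration-response data.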

[10] = Cell Viability - Mesenchymal (AID 546; active = well fitted curve in the direction sought with a large enough effect; an effect the other way counts as inactive or inconclusive;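 note: cells exposed to compound for 40 hours before reading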; note: potency is the fitted concentration of half-maximal effect;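 for activity change, negative = cytotoxicity: 0% = DMSO only and -100% = 100 µM tamoxifen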); settings: mesenchymal cells viability, qHTS; activity change, negative = cytotoxicity: at 91.7 µM (top of the series)
In short: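 Human kidney mesenchymal cells from normal renal glomeruli, 1000 cells/well, rested 5 hr at 37 °C, then treated 40 hr at 37 °C in complete medium. Cellular ATP read by CellTiter-Glo luminescence; AC50 from Hill-equation fits.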

Sequence of Glucocorticoid receptor (Homo sapiens) (P04150 whole entry, looked up, the tested form may be a part): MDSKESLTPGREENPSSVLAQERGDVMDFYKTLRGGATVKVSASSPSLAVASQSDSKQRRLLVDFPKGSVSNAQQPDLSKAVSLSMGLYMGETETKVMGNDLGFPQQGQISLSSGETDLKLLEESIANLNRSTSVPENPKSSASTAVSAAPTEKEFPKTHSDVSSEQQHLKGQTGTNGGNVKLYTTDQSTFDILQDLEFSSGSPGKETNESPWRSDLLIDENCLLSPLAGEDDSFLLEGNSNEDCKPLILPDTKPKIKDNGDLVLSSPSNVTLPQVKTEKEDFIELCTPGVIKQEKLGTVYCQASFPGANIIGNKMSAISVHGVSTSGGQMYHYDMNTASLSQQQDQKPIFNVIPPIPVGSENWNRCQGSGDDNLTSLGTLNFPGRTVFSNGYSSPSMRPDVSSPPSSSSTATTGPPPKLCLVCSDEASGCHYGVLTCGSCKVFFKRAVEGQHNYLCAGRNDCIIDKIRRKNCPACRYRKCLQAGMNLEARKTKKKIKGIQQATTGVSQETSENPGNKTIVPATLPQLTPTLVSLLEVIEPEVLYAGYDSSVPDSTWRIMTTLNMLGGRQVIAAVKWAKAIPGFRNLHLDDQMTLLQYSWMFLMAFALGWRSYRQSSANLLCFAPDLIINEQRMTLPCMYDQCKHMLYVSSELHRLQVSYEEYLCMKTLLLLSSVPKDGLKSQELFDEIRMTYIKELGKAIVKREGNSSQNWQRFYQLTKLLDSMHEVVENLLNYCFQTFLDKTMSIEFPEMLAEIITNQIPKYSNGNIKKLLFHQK

COCC(=O)O[C@]1(CCN(C)CCCc2nc3ccccc3[nH]2)CCc2cc(F)ccc2[C@@H]1C(C)C
inactive: Potency [1] > 46 µM | Potency [2] > 46 µM | Potency [3]

CN1CCN(C2=Nc3ccccc3Oc3ccc(Cl)cc32)CC1
inactive: Potency [1] > 46 µM and > 20.6 µM | Potency [2] > 46 µM and > 20.6 µM | Potency [3]

CCCCNc1c(C(=O)OCC)c(C)nc2c1cnn2CC
inactive: Potency [1] > 46 µM and > 20.6 µM | Potency [2] > 46 µM and > 20.6 µM | Potency [3]

Cc1nc2sccn2c(=O)c1CCN1CCC(=C(c2ccc(F)cc2)c2ccc(F)cc2)CC1
inactive: Potency [1] > 46 µM and > 20.6 µM | Potency [2] > 46 µM | Potency [3]

NCCCNCCSP(=O)(O)O
inactive: Potency [1] > 46 µM | Potency [2] > 46 µM | Potency [3]

CN/C(=C\[N+](=O)[O-])NCCSCc1ccc(CN(C)C)o1
inactive: Potency [1] > 46 µM and > 20.6 µM | Potency [2] > 46 µM and > 20.6 µM | Potency [3]

CC(C)NNC(=O)c1ccncc1
inactive: Potency [1] > 46 µM and > 20.6 µM | Potency [2] > 46 µM and > 20.6 µM | Potency [3]

CCO/C([O-])=N/c1c[n+](N2CCOCC2)no1
inactive: Potency [1] > 46 µM and > 20.6 µM | Potency [2] > 46 µM and > 20.6 µM | Potency [3]

COc1cc(C(=O)OCCCN2CCCN(CCCOC(=O)c3cc(OC)c(OC)c(OC)c3)CC2)cc(OC)c1OC
inactive: Potency [1] > 46 µM and > 20.6 µM | Potency [2] > 46 µM and > 20.6 µM | Potency [3]

CN(C)C(=O)Oc1cccc([N+](C)(C)C)c1
inactive: Potency [1] > 46 µM and > 20.6 µM | Potency [2] > 46 µM and > 20.6 µM | Potency [3]

CCCCNC(=O)NS(=O)(=O)c1ccc(C)cc1
inactive: Potency [1] > 46 µM and > 20.6 µM | Potency [2] > 46 µM and > 20.6 µM | Potency [3] | outcome [4] | activity change, negative = cytotoxicity [5] -10.4% | Potency [6] | Potency [7] | Potency [8] | activity change, negative = cytotoxicity [9] -6.67% | Potency [10]

NC(=Nc1ccccc1)Nc1ccccc1
inactive: Potency [3] | outcome [4] | activity change, negative = cytotoxicity [5] -3.31% | Potency [6] | Potency [7] | Potency [8] | activity change, negative = cytotoxicity [9] -3.07% | Potency [10]

CCN1CCC[C@H]1CNC(=O)c1c(O)c(Cl)cc(Cl)c1OC
inactive: Potency [3]

O=C1CC2(CCCC2)CC(=O)N1CCCCN1CCN(c2ncccn2)CC1
inactive: Potency [3]

C[C@H](CS)C(=O)N1CCC[C@H]1C(=O)O
inactive: Potency [3]

CN=C(NC#N)NCCSCc1nc[nH]c1C
inactive: Potency [3] | outcome [4] | activity change, negative = cytotoxicity [5] -4.92% | Potency [6] | Potency [7] | Potency [8] | activity change, negative = cytotoxicity [9] -10.6% | Potency [10]

C[N+](C)(C)CCOC(N)=O
inactive: Potency [3]

N[C@@H](COP(=O)(O)O)C(=O)O
inactive: Potency [1] > 46 µM | Potency [2] > 46 µM | Potency [3]

COC(=O)[C@@H](N)Cc1ccc(O)c(O)c1
inactive: Potency [3]

CC[N+](C)(C)c1cccc(O)c1
inactive: Potency [3]

Nc1ncn([C@@H]2O[C@H](CO)[C@@H](O)[C@H]2O)c(=O)n1
active: Potency [5] 5.01 µM | Potency [8] 6.31 µM | Potency [9] 15.8 µM | Potency [10] 31.6 µM
inactive: Potency [3] | Potency [6]

Cc1scc2c1N(C(=O)CN1CCN(C)CC1)c1ccccc1NC2=O
inactive: Potency [3]

CCn1cc(C(=O)O)c(=O)c2cc3c(cc21)OCO3
inactive: Potency [3]

FC(F)(F)c1ccccc1-n1ccnc1
inactive: Potency [1] > 46 µM | Potency [2] > 46 µM | Potency [3]

CSc1ccc(C(=O)c2[nH]c(=O)[nH]c2C)cc1
inactive: Potency [3]

CCN(CC)CC(=O)Nc1c(C)cccc1C
inactive: Potency [3]

O=c1[nH]c(=O)n([C@H]2C[C@H](O)[C@@H](CO)O2)cc1Br
inactive: Potency [3] | outcome [4] | activity change, negative = cytotoxicity [5] -17.9% | Potency [6] | Potency [7] | Potency [8] | activity change, negative = cytotoxicity [9] -3.47% | Potency [10]

CNCCCN1c2ccccc2CCc2ccccc21
inactive: Potency [3]

CCCCCCCC/C=C\CCCCCCCC(=O)NCc1ccc(O)c(OC)c1
inactive: Potency [2] > 46 µM

CC1=NS(=O)(=O)c2cc(Cl)ccc2N1
inactive: Potency [1] > 46 µM and > 20.6 µM | Potency [2] > 46 µM and > 20.6 µM | Potency [3]

CC(C)[N+](C)(CCOC(=O)C1c2ccccc2Oc2ccccc21)C(C)C
inactive: Potency [1] > 46 µM and > 20.6 µM | Potency [2] > 46 µM and > 20.6 µM | Potency [3]

NC(=O)N1c2ccccc2C=Cc2ccccc21
inactive: Potency [3] | outcome [4] | activity change, negative = cytotoxicity [5] -9.01% | Potency [6] | Potency [7] | Potency [8] | activity change, negative = cytotoxicity [9] 2.97% | Potency [10]

CCn1nc(C(=O)O)c(=O)c2cc3c(cc21)OCO3
inactive: Potency [1] > 46 µM and > 20.6 µM | Potency [2] > 46 µM and > 20.6 µM | Potency [3]

COc1cc(Cc2cnc(N)nc2N)cc(OC)c1OC
inactive: Potency [3] | outcome [4] | activity change, negative = cytotoxicity [5] -10.3% | Potency [6] | Potency [8] | activity change, negative = cytotoxicity [9] -5.57% | Potency [10]

CN(C)CCCN1c2ccccc2Sc2ccccc21
inactive: Potency [3]

COC(=O)[C@H]1[C@H]2C[C@@H]3c4[nH]c5cc(OC)ccc5c4CCN3C[C@H]2C[C@@H](OC(=O)c2cc(OC)c(OC)c(OC)c2)[C@@H]1OC
inactive: Potency [3] | activity change, negative = cytotoxicity [5] -19.4%
active: Potency [6] 50.1 µM | Potency [7] 31.6 µM | Potency [8] 31.6 µM | activity change, negative = cytotoxicity [9] -101% | activity change, negative = cytotoxicity [10] -90.3%

CCCCOCCOCCOCc1cc2c(cc1CCC)OCO2
inactive: outcome [4] | Potency [6] | Potency [7] | Potency [8] | activity change, negative = cytotoxicity [9] -1.35% | Potency [10]

O=C(O)CCCCCCCC(=O)O
inactive: Potency [3]

COc1ccc(CN(CCN(C)C)c2ccccn2)cc1
inactive: Potency [1] > 46 µM and > 20.6 µM | Potency [2] > 46 µM and > 20.6 µM | Potency [3] | outcome [4] | activity change, negative = cytotoxicity [5] -13.1% | Potency [6] | Potency [7] | Potency [8] | activity change, negative = cytotoxicity [9] 7.61% | Potency [10]

CCC(=O)c1ccc2c(c1)N(CCCN(C)C)c1ccccc1S2
inactive: Potency [1] > 46 µM | Potency [2] > 46 µM | Potency [3]

Nc1nc(N)c2nc(-c3ccccc3)c(N)nc2n1
active: activity change, negative = cytotoxicity [5] -88.4% | Potency [7] 0.316 µM | activity change, negative = cytotoxicity [9] -93% | Potency [10] 25.1 µM
inactive: Potency [1] > 46 µM and > 20.6 µM | Potency [2] > 46 µM and > 20.6 µM | Potency [3]

CCCOc1ccccc1-c1nc2n[nH]nc2c(=O)[nH]1
inactive: Potency [1] > 46 µM and > 20.6 µM | Potency [2] > 46 µM and > 20.6 µM | Potency [3]

Cc1ccc(=O)n(-c2ccccc2)c1
active: Potency [3] 12.6 µM

From PubChem BioAssay (NCATS)
